“And” between values parts separate entries of the source, which are not always exact repeats. Equal entries are not always repeated. Screen size: about 330,000 compounds; about 1,400 (0.42%) were called active.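 Rule for the calls: active = at least 40% inhibition at 20 µM here, with at most 30% in a related deaminase screen; inactive = the rest.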 This excerpt belongs to a sample that is enriched for actives.
The molecules below were run against DNA dC->dU-editing enzyme APOBEC-3A (Homo sapiens) (UniProt P31941) (assay: APOBEC3A ssDNA deaminase inhibitors, primary screen, selectivity assay for APOBEC3G inhibitor project, biochemical, FAM/TAMRA oligo cleavage fluorescence (AID 493011;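 note: plate controls were A3A with DMSO for no effect and wells lacking A3A enzyme for full effect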)). Conditions: recombinant A3A, FAM/TAMRA ssDNA deamination fluorescence; at 20 µM; stronger effect = higher value.
Chain of DNA dC->dU-editing enzyme APOBEC-3A (Homo sapiens) (P31941 whole entry, looked up): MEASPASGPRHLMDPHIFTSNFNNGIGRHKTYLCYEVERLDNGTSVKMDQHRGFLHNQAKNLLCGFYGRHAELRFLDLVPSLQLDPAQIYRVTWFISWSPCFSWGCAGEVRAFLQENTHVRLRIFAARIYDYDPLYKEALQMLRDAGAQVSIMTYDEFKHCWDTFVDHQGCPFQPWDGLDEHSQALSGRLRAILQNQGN

inhibition, inactive:
COc1ccc(C)cc1NC(=O)CNCc1cccs1 -2.55%, COCCCn1c(SCC(=O)Nc2ccccc2)nnc1-c1ccncc1 0.275%, Cc1cc(=O)[nH]c(SCc2cccc(F)c2)n1 -0.614%, Cc1sc2nc(CSCC(=O)NC3CCCCC3)[nH]c(=O)c2c1C -2.29%, NS(=O)(=O)c1ccc(CNC(=O)c2cccc(Oc3ccccc3)c2)cc1 -0.736%, CO/N=C(\C(=O)N[C@@H]1C(=O)N2C(C(=O)O)=C(COC(C)=O)CS[C@H]12)c1csc(N)n1 (stereo in doubt) 2.73% and 21.9% and -0.539%, CCCC(=O)Nc1cccc(NC(=S)NC(=O)C(C)Oc2ccc(Cl)cc2Cl)c1 (stereo not drawn) 1.55%, COc1ccc(S(=O)(=O)N2CCCC(C(=O)Nc3ccc(NC(=O)c4ccccn4)cc3)C2)cc1 (stereo not drawn) 0.311%, CCN1C(=O)N[C@@H](c2ccccc2)C(C(=O)OC)=C1C 4.12%, CN(c1ccccc1)S(=O)(=O)c1cc(C(=O)Nc2nc3ccccc3[nH]2)ccc1Cl 2.16%, COc1ccc(C(=O)NNc2cc(C)nc(NNC(=O)c3ccc(OC)cc3)n2)cc1 1.15%, CC(C)c1ccc(NC(=O)C2CCCN(S(=O)(=O)c3cccnc3)C2)cc1 (stereo not drawn) 3.03%, O=C1C2C3C=CC(C4CC34)C2C(=O)N1c1nccs1 (stereo not drawn) 0.014%, CN(CCOc1ccc(Br)cc1)CC(=O)Nc1cccc(S(=O)(=O)NC2=NCCC2)c1 -4.16%, CCCc1cc(=O)[nH]c(SCc2ccc(C#N)cc2)n1 -3.79%, N#Cc1ccsc1NC(=O)CN1CCCCC1 -2.27%, COc1ccc(C2C3=C(CCCC3=O)N(CC(=O)O)C3=C2C(=O)CCC3)cc1 -0.629%, CC(=O)N/C(=N/c1nc(C)cc(C)n1)Nc1ccc(F)cc1F -1.6%, COc1cccc(N2CCN(c3ccc4nnc(CCC(=O)N5CCN(C)CC5)n4n3)CC2)c1 -4.98%, CC(C)CCN1CCC(C)(NC(=O)c2ccccc2)C1=O (stereo not drawn) 0.313%, CCCCNC(=O)CSc1nc2ccc(NC(=O)CSc3nnc(COc4ccccc4C)n3C)cc2s1 -2.55%, CCn1c(CNC(=O)c2ccco2)nnc1SCC(=O)Nc1cccc(F)c1 0.913%, CC(C)Cn1c(N2CCN(C(=O)/C=C/c3ccccc3)CC2)nc2ccccc21 -1.07%, CCCCn1c(N)c(N(CC(C)C)C(=O)C2CSC3(C)CCC(=O)N23)c(=O)[nH]c1=O (stereo not drawn) 7.64%, CCOc1cccc(OCCCOc2cccc3cccnc23)c1 0.036%, COCCN1C(=O)c2oc3c(C)cc(C)cc3c(=O)c2C1c1cccc(O)c1 (stereo not drawn) -3.14%, CC(C)(C)C(=O)CSc1ccc(S(=O)(=O)N2CCCC2)cn1 -1.15%, COc1cccc(NC(=O)CCNS(=O)(=O)c2ccc3c(c2)oc(=O)n3C)c1 -2.44%, COc1ccc(CN(C)C(=O)c2cc(-c3ccc(C)cc3C)nc3ccccc23)c(OC)c1OC -0.735%, CCCn1nnnc1NCc1ccc(OC)cc1 -5.24%, O=C(CN1C(=O)c2cccc3cccc(c23)C1=O)N1CCCCC1 -1.16%, COc1ccc(CCNC(=O)COC(=O)c2cnc(Cl)c(Cl)c2)cc1 4.13%, O=C(O)C(F)(F)C(NCc1ccccc1)c1ccccc1 (stereo not drawn) -9.23%, COc1cc(/C=N/NC(=O)Nc2ccccc2)ccc1OCCOc1ccccc1C -4.86%, COc1ccc(-c2cc(C(=O)N/N=C/c3cccnc3)c3ccccc3n2)c(OC)c1 1.62%, O=C(Nc1ccc(Cl)cc1)Nc1ccc(Oc2cccnc2)nc1 -3.23%, Cc1ccc(-c2nc(C#N)c(NCCCn3ccnc3)o2)cc1 0.374%, CCOc1ccc(C(=O)CCN2CCOCC2)cc1 -4.07%, COc1ccc(C(=O)OCC(=O)NC(=O)CCSc2ccccc2)cc1 0.284%, O=C(COC(=O)/C=C/c1ccc(Br)o1)Nc1cccc(S(=O)(=O)N2CCOCC2)c1 16.5%, C/C(=N\NC(=O)C1(C)CC1(Br)Br)c1ccc(C)cc1C (stereo not drawn) 3.9%, CCn1c(=O)c(=O)[nH]c2c(=O)oc3ccc(S(=O)(=O)Nc4ccc(OC)cc4)cc3c21 -3.37%, O=C(c1ccc(S(=O)(=O)NCc2ccco2)cc1)N1CCN(c2ccccc2)CC1 -1.4%, C/C(N)=C(/C#N)C(=O)COC(=O)C1CCN(C(=O)c2ccc(Cl)cc2)CC1 -0.831%, O=C(CNC(=O)c1ccc(Br)o1)Nc1ccccc1 -8.36%, Cc1ccc(NC(=O)CSCC(=O)Nc2sccc2C#N)cc1 -0.813%, Cc1nnc(CN(C)Cc2cn[nH]c2-c2ccc(-c3ccccc3)cc2)o1 1.98%, O=C(CN1CCOC1=O)N1CCCC(Nc2ccc(F)c(F)c2)C1 (stereo not drawn) -3.28%, CSc1ccc(/C=C2\NC(=O)NC2=O)cc1 -4.33%, COC(=O)c1ccc(NC(=O)CSc2nnc(Cc3cccn3C)n2-c2ccc(F)cc2)cc1 -0.405%, C=CC1=C(C(=O)O)N2C(=O)[C@@H](NC(=O)/C(=N\OCC(=O)O)c3csc(N)n3)[C@H]2SC1 13.4%, COCCCn1c(SCC(=O)NC2CCCC2)nnc1-c1ccccc1 0.169%, O=C1C2C3C=CC(C4CC34)C2C(=O)N1/N=C/c1ccc(-c2ccccc2[N+](=O)[O-])o1 (stereo not drawn) -4.49%, Cc1noc(C)c1S(=O)(=O)N(C)C[C@H]1Oc2ccc(NC(=O)C3CC3)cc2C(=O)N([C@H](C)CO)C[C@@H]1C -2.35%, O=C(Nc1ccc(N2CCOCC2)c(Cl)c1)c1ccc(S(=O)(=O)N2CCOCC2)cc1 2.6%, Cc1ccc(C(=O)NC(=S)Nc2ccc3[nH]c(=O)[nH]c3c2)cc1C -1.4%, O=C(c1n[nH]c2c1CCC2)N1CCCC(Nc2cccc(F)c2)C1 (stereo not drawn) -3.42%, C/C(Cn1nnc2ccccc21)=N\OC(=O)c1cc(F)c(F)cc1Cl -2.44%, c1ccc(C(c2ccccc2)N2CCN(Cc3nnnn3C3CCCCC3)CC2)cc1 -5.77%, Cc1ccc(CNC(=O)c2ccc(CS(=O)Cc3cccc(Cl)c3)o2)cc1 (stereo not drawn) -4.67%, COc1cc(C(CCN2CCN(c3ccccc3)CC2)c2c(OC)cc(OC)c3ccc(=O)oc23)cc(OC)c1OC (stereo not drawn) -5.74%, COc1cccc(NC(=O)CN(C)C(=O)/C=C/c2cn(-c3ccccc3)nc2-c2cccs2)c1 -4.72%, O=C1c2cccc3cccc(c23)C(=O)N1CCCCCc1n[nH]c(=S)o1 -1.78%, CCN(CC(=O)N1CCCC1)S(=O)(=O)c1ccc(F)cc1 -1.08%, Cc1cccc(C(=O)NCC(=O)OCC(=O)N(C)CC(=O)Nc2ccccc2Cl)c1 -1.62%, CCc1c(C)nc2ncnn2c1N1CCC(C(=O)NCc2ccc3c(c2)OCO3)CC1 2.23%, CN(C)C(=O)Cn1c(=O)n(S(=O)(=O)c2ccccc2)c2ccccc21 0.322%, COc1ccc(Cc2nnc(NC(=O)c3cc(OC)c(OC)c(OC)c3)s2)cc1OC 6.64%, Cc1ccc(C(=O)N/N=C/c2cccc3ccccc23)cn1 -4.44%, O=C(NC(CC(=O)N1CCN(c2ccccc2)CC1)c1ccccc1)c1ccccc1Cl (stereo not drawn) -2.76%

inhibition, active:
Cc1csc(SCC(=O)Nc2sccc2C#N)n1 67.3%, COc1ccc(Cc2nnc(NC(=O)c3ccc(OC)cc3OC)s2)cc1 52.7%, Cc1snc(SCc2c(F)cccc2Cl)c1C#N 44.2%, C=CC1=C(C(=O)O)N2C(=O)[C@@H](NC(=O)/C(=N/OCC(=O)O)c3csc(N)n3)[C@H]2SC1 57.5%, N#Cc1ncc(C(F)(F)F)cc1Oc1cccnc1 60.4%, CCN1C(=NCc2ccc(OC)cc2)N[C@@H](CCc2ccccc2)[C@H](C(=O)NCc2ccc(OC)cc2)[C@H]1C 49.6%, O=C(Nc1cccc(-c2nc3ccccc3[nH]2)c1)c1ccc(C(=O)Nc2cccc(-c3nc4ccccc4[nH]3)c2)cc1 52.5%, Cc1ccc(C2=C/C(=C\c3cccnc3)C(=O)O2)cc1 42.5%, C[n+]1ccc(C(=O)NCc2ccccc2)cc1 77.2%, CCn1c(SCC(=O)Nc2cccc(F)c2)nnc1-c1cc2cc(Br)ccc2o1 49.5%, COc1ccc(CNc2nnnn2C)cc1 63.5%, C[N+]1(CCNC(=O)/C=N/O)CCCCC1 54.1%, COc1ccccc1CCNC(=O)C1CCN(C(=O)/C=C/c2ccccc2)CC1 40.4%, COc1ccc(CCNC(=O)COC(=O)/C=C/c2cccs2)cc1OC 48.9%, O=C(CNC1CCCCC1)NCC1(c2ccccc2)CCCC1 56.4%, CCS(=O)(=O)c1ccc(-c2cccc(NC(=O)c3ccc(Br)o3)c2)nn1 95.4%, CNc1ccc([N+](=O)[O-])cc1C(=O)O 43.2%, CCCc1nc(-c2cc3cc(C)ccc3[nH]c2=O)no1 40.2%
